{"source": "paper PMC9911399", "about": "“Two distinct binding modes provide the RNA-binding protein RbFox with extraordinary sequence specificity”", "binders": {"B1": {"name": "GUAUAGC (DNA:RNA)", "RNA": "GGGAGACCGGAAUUCAGAUUGUCCGUAUAGCUUAAAUCCCGUCGUAGCCACCA", "DNA 1": "CAATCTGAATTCCGGTCTCCC", "DNA 2": "TGGTGGCTACGACGGGATT"}, "B2": {"name": "GGGGUUC (DNA:RNA)", "RNA": "B1 RNA with U26G, A27G, U28G, A29U, G30U", "DNA 1": "CAATCTGAATTCCGGTCTCCC", "DNA 2": "TGGTGGCTACGACGGGATT"}, "B3": {"name": "GUGCGGG (DNA:RNA)", "RNA": "B1 RNA with A27G, U28C, A29G, C31G", "DNA 1": "CAATCTGAATTCCGGTCTCCC", "DNA 2": "TGGTGGCTACGACGGGATT"}, "B4": {"name": "CGGGUUC (DNA:RNA)", "RNA": "B1 RNA with G25C, U26G, A27G, U28G, A29U, G30U", "DNA 1": "CAATCTGAATTCCGGTCTCCC", "DNA 2": "TGGTGGCTACGACGGGATT"}, "B5": {"name": "GGGUUCU (DNA:RNA)", "RNA": "B1 RNA with U26G, A27G, A29U, G30C, C31U", "DNA 1": "CAATCTGAATTCCGGTCTCCC", "DNA 2": "TGGTGGCTACGACGGGATT"}, "B6": {"name": "GGGUUCG (DNA:RNA)", "RNA": "B1 RNA with U26G, A27G, A29U, G30C, C31G", "DNA 1": "CAATCTGAATTCCGGTCTCCC", "DNA 2": "TGGTGGCTACGACGGGATT"}, "B7": {"name": "UUCCGGG (DNA:RNA)", "RNA": "B1 RNA with G25U, A27C, U28C, A29G, C31G", "DNA 1": "CAATCTGAATTCCGGTCTCCC", "DNA 2": "TGGTGGCTACGACGGGATT"}, "B8": {"name": "GGGUUUC (DNA:RNA)", "RNA": "B1 RNA with U26G, A27G, A29U, G30U", "DNA 1": "CAATCTGAATTCCGGTCTCCC", "DNA 2": "TGGTGGCTACGACGGGATT"}, "B9": {"name": "GGGUUCC (DNA:RNA)", "RNA": "B1 RNA with U26G, A27G, A29U, G30C", "DNA 1": "CAATCTGAATTCCGGTCTCCC", "DNA 2": "TGGTGGCTACGACGGGATT"}, "B10": {"name": "GCGGGGG (DNA:RNA)", "RNA": "B1 RNA with U26C, A27G, U28G, A29G, C31G", "DNA 1": "CAATCTGAATTCCGGTCTCCC", "DNA 2": "TGGTGGCTACGACGGGATT"}, "B11": {"name": "UCGUGUC (DNA:RNA)", "RNA": "B1 RNA with G25U, U26C, A27G, A29G, G30U", "DNA 1": "CAATCTGAATTCCGGTCTCCC", "DNA 2": "TGGTGGCTACGACGGGATT"}, "B12": {"name": "AGCGUAU (DNA:RNA)", "RNA": "GGGAGACCGGAAUUCAGAUUGUCCAGCGUAUUUAAAUCCCGUCGUAGCCACCA", "DNA 1": "CAATCTGAATTCCGGTCTCCC", "DNA 2": "TGGTGGCTACGACGGGATT"}, "B13": {"name": "CCUGAUG (DNA:RNA)", "RNA": "B12 RNA with A25C, G26C, C27U, U29A, A30U, U31G", "DNA 1": "CAATCTGAATTCCGGTCTCCC", "DNA 2": "TGGTGGCTACGACGGGATT"}, "B14": {"name": "GCGUCGC (DNA:RNA)", "RNA": "B1 RNA with U26C, A27G, A29C", "DNA 1": "CAATCTGAATTCCGGTCTCCC", "DNA 2": "TGGTGGCTACGACGGGATT"}, "B15": {"name": "GUGAUAC (DNA:RNA)", "RNA": "B1 RNA with A27G, U28A, A29U, G30A", "DNA 1": "CAATCTGAATTCCGGTCTCCC", "DNA 2": "TGGTGGCTACGACGGGATT"}, "B16": {"name": "CCGUGAG (DNA:RNA)", "RNA": "B12 RNA with A25C, G26C, C27G, G28U, U29G, U31G", "DNA 1": "CAATCTGAATTCCGGTCTCCC", "DNA 2": "TGGTGGCTACGACGGGATT"}, "B17": {"name": "GAACUGU (DNA:RNA)", "RNA": "B1 RNA with U26A, U28C, A29U, C31U", "DNA 1": "CAATCTGAATTCCGGTCTCCC", "DNA 2": "TGGTGGCTACGACGGGATT"}, "B18": {"name": "GGAGAUG (DNA:RNA)", "RNA": "B1 RNA with U26G, U28G, G30U, C31G", "DNA 1": "CAATCTGAATTCCGGTCTCCC", "DNA 2": "TGGTGGCTACGACGGGATT"}, "B19": {"name": "GGAUGUU (DNA:RNA)", "RNA": "B1 RNA with U26G, A29G, G30U, C31U", "DNA 1": "CAATCTGAATTCCGGTCTCCC", "DNA 2": "TGGTGGCTACGACGGGATT"}, "B20": {"name": "GGAUGUG (DNA:RNA)", "RNA": "B1 RNA with U26G, A29G, G30U, C31G", "DNA 1": "CAATCTGAATTCCGGTCTCCC", "DNA 2": "TGGTGGCTACGACGGGATT"}, "B21": {"name": "GGGAUGU (DNA:RNA)", "RNA": "B12 RNA with A25G, C27G, G28A, A30G", "DNA 1": "CAATCTGAATTCCGGTCTCCC", "DNA 2": "TGGTGGCTACGACGGGATT"}, "B22": {"name": "CCGGAUG (DNA:RNA)", "RNA": "B12 RNA with A25C, G26C, C27G, U29A, A30U, U31G", "DNA 1": "CAATCTGAATTCCGGTCTCCC", "DNA 2": "TGGTGGCTACGACGGGATT"}, "B23": {"name": "GGAUUGU (DNA:RNA)", "RNA": "B1 RNA with U26G, A29U, C31U", "DNA 1": "CAATCTGAATTCCGGTCTCCC", "DNA 2": "TGGTGGCTACGACGGGATT"}, "B24": {"name": "GUGGAGA (DNA:RNA)", "RNA": "B1 RNA with A27G, U28G, C31A", "DNA 1": "CAATCTGAATTCCGGTCTCCC", "DNA 2": "TGGTGGCTACGACGGGATT"}, "B25": {"name": "GGAUGUC (DNA:RNA)", "RNA": "B1 RNA with U26G, A29G, G30U", "DNA 1": "CAATCTGAATTCCGGTCTCCC", "DNA 2": "TGGTGGCTACGACGGGATT"}, "B26": {"name": "GGGGAUG (DNA:RNA)", "RNA": "B12 RNA with A25G, C27G, U29A, A30U, U31G", "DNA 1": "CAATCTGAATTCCGGTCTCCC", "DNA 2": "TGGTGGCTACGACGGGATT"}, "B27": {"name": "GUGGAUG (DNA:RNA)", "RNA": "B1 RNA with A27G, U28G, G30U, C31G", "DNA 1": "CAATCTGAATTCCGGTCTCCC", "DNA 2": "TGGTGGCTACGACGGGATT"}, "B28": {"name": "UUGGAUG (DNA:RNA)", "RNA": "B1 RNA with G25U, A27G, U28G, G30U, C31G", "DNA 1": "CAATCTGAATTCCGGTCTCCC", "DNA 2": "TGGTGGCTACGACGGGATT"}, "B29": {"name": "CGGGAUG (DNA:RNA)", "RNA": "B12 RNA with A25C, C27G, U29A, A30U, U31G", "DNA 1": "CAATCTGAATTCCGGTCTCCC", "DNA 2": "TGGTGGCTACGACGGGATT"}, "B30": {"name": "AACCAGU (DNA:RNA)", "RNA": "B12 RNA with G26A, G28C, U29A, A30G", "DNA 1": "CAATCTGAATTCCGGTCTCCC", "DNA 2": "TGGTGGCTACGACGGGATT"}, "B31": {"name": "AAUAAUU (DNA:RNA)", "RNA": "B12 RNA with G26A, C27U, G28A, U29A, A30U", "DNA 1": "CAATCTGAATTCCGGTCTCCC", "DNA 2": "TGGTGGCTACGACGGGATT"}}, "note": "Where a chain is given by its changes, count along the chain named. In all, about 16,000 sequences were measured (“ka relative to ugcaugu”: median about 0.0091, highest 2% from about 0.032 on). The sample as a whole holds a higher share of the highest values than the screen did."}
{"molecular_target": "T1, RBFOX1 RRM (Homo sapiens, UniProt Q9NWB1 109-208)", "T1 sequence": "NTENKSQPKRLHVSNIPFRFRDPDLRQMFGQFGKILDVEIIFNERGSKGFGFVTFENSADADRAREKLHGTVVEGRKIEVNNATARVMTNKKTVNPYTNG", "assay": "EMSA; HiTS-Eq, 1 nM pool, 10 min; buffer printed only for the single-RNA assays: 10 mM Tris pH 7.5, 150 mM NaCl, 3.4 mM EDTA, 0.001% NP-40, 30 C", "settings": "tags: His6 N-terminal (pET28a); label: 5' 32P", "procedure,_shortened": "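Purified wild-type or mutant RbFox RRM at increasing concentrations was equilibrated with 1 nM of 5′-radiolabelled RNA carrying 7 randomized nucleotides for 10 min in 50 µL. Unbound RNA was separated by 8% native PAGE and sequenced. Relative association constants came from read-count changes of each RNA species compared with the control reaction, normalised to the cognate motif.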"}
{"binder": "B1", "binding signal": "0.00925 KA relative to UGCAUGU"}
{"binder": "B2", "binding signal": "0.0437 KA relative to UGCAUGU"}
{"binder": "B3", "binding signal": "0.0167 KA relative to UGCAUGU"}
{"binder": "B4", "binding signal": "0.0418 KA relative to UGCAUGU"}
{"binder": "B5", "binding signal": "0.0166 KA relative to UGCAUGU"}
{"binder": "B6", "binding signal": "0.026 KA relative to UGCAUGU"}
{"binder": "B7", "binding signal": "0.00531 KA relative to UGCAUGU"}
{"binder": "B8", "binding signal": "0.0237 KA relative to UGCAUGU"}
{"binder": "B9", "binding signal": "0.0348 KA relative to UGCAUGU"}
{"binder": "B10", "binding signal": "0.0269 KA relative to UGCAUGU"}
{"binder": "B11", "binding signal": "0.0187 KA relative to UGCAUGU"}
{"binder": "B12", "binding signal": "0.00639 KA relative to UGCAUGU"}
{"binder": "B13", "binding signal": "0.0205 KA relative to UGCAUGU"}
{"binder": "B14", "binding signal": "0.0157 KA relative to UGCAUGU"}
{"binder": "B15", "binding signal": "0.00876 KA relative to UGCAUGU"}
{"binder": "B16", "binding signal": "0.0105 KA relative to UGCAUGU"}
{"binder": "B17", "binding signal": "0.0163 KA relative to UGCAUGU"}
{"binder": "B18", "binding signal": "0.0269 KA relative to UGCAUGU"}
{"binder": "B19", "binding signal": "0.0216 KA relative to UGCAUGU"}
{"binder": "B20", "binding signal": "0.0207 KA relative to UGCAUGU"}
{"binder": "B21", "binding signal": "0.048 KA relative to UGCAUGU"}
{"binder": "B22", "binding signal": "0.00955 KA relative to UGCAUGU"}
{"binder": "B23", "binding signal": "0.0266 KA relative to UGCAUGU"}
{"binder": "B24", "binding signal": "0.0173 KA relative to UGCAUGU"}
{"binder": "B25", "binding signal": "0.027 KA relative to UGCAUGU"}
{"binder": "B26", "binding signal": "0.0389 KA relative to UGCAUGU"}
{"binder": "B27", "binding signal": "0.0371 KA relative to UGCAUGU"}
{"binder": "B28", "binding signal": "0.0302 KA relative to UGCAUGU"}
{"binder": "B29", "binding signal": "0.0412 KA relative to UGCAUGU"}
{"binder": "B30", "binding signal": "0.000945 KA relative to UGCAUGU"}
{"binder": "B31", "binding signal": "0.00136 KA relative to UGCAUGU"}
